Some test systems named below: K-562 leukemia; MALME-3M melanoma; MDA-MB-231 breast; RXF 393 renal; SF-268 CNS; SF-295 CNS; SF-539 CNS; UACC-257 melanoma; M14 melanoma; HCT-15 colon; HT29 colon; SNB-75 CNS; SNB-19 CNS; U251 CNS; PC-3 prostate; SK-MEL-5 melanoma; UACC-62 melanoma; LOX IMVI melanoma; SK-MEL-28 melanoma; SK-MEL-2 melanoma.
Holding throughout (assay): NCI-60 one-dose screen, 48 h (100 = growth as untreated, 0 = no growth, -100 = all killed)
Holding throughout (conditions): 10 µM

SMILES strings stand for the structures. This is part of a sample that, as a whole, favours compounds with a hit. Of some 83,000 tested, about 20% had one in any assay.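 Interpretation: 100, growth as untreated; towards 0, rising growth inhibition; 0, no net growth; 0 to -100, cell death. Compounds scoring below 10 were considered active.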 Values without a mark were called inactive. The source made the active and inactive calls.

As for `CCN(CC)CCNC(=O)c1ccc(NC(C)=O)cc1`, the growth in the assay with K-562 leukemia was 99.2%; with MALME-3M melanoma, 103%; with MDA-MB-231 breast it was 91.8%; in the assay with RXF 393 renal it was 109%; in the assay with SF-268 CNS, 109%; with SF-295 CNS, 104%. Besides, the growth in the assay on SF-539 CNS was 107%; with UACC-257 melanoma, 117%; in the assay on M14 melanoma, 109%; with HCT-15 colon, 101%; with HT29 colon, 102%; in the assay with SNB-75 CNS, 112%. Also, the growth with SNB-19 CNS is 98.1%; in the assay on U251 CNS, 93.9%; with PC-3 prostate, 104%; with SK-MEL-5 melanoma, 103%; in the assay on UACC-62 melanoma it was 94.2%; in the assay with LOX IMVI melanoma, 95.3%. The growth in the assay with SK-MEL-28 melanoma was 118%; in the assay with SK-MEL-2 melanoma, 115%.
As for `N#CSCC1CC(O)(c2ccccc2)CC(c2ccc(Cl)cc2)O1` (stereo not given), the growth in the assay with K-562 leukemia is 44.8%; with MALME-3M melanoma, 7.26% (active); in the assay on MDA-MB-231 breast it was 60.8%; with RXF 393 renal it was 9.83% (active); in the assay with SF-268 CNS, 34.6%; in the assay with SF-295 CNS, 46.6%. For the same compound, the growth with SF-539 CNS was 58.8%; in the assay with UACC-257 melanoma, 87.8%; with M14 melanoma it was 9.35% (active); in the assay on HCT-15 colon it was 58.8%; in the assay on HT29 colon it was 3.59% (active); in the assay with SNB-75 CNS, 49.2%. Besides, the growth in the assay with SNB-19 CNS was 81.5%; in the assay on U251 CNS, 55.2%; with PC-3 prostate, 29.4%; with SK-MEL-5 melanoma, 68.3%; in the assay with UACC-62 melanoma it was 56.5%; in the assay with LOX IMVI melanoma it was 13.1%. The growth with SK-MEL-28 melanoma was 72.1%; in the assay on SK-MEL-2 melanoma, 40.5%.
For the compound `CCC(=O)N1C/C(=C/c2ccc(OC)cc2)C(=O)/C(=C/c2ccc(OC)cc2)C1`, the growth was 1.72% (active) in the assay with K-562 leukemia; -9.29% (active) with MALME-3M melanoma; 19.4% with MDA-MB-231 breast; -66.7% (active) in the assay on RXF 393 renal; 24% with SF-268 CNS; -5.17% (active) in the assay on SF-295 CNS. Also, the growth was 54.7% in the assay with SF-539 CNS; 43.4% with UACC-257 melanoma; -16.5% (active) in the assay on M14 melanoma; 4.21% (active) in the assay with HCT-15 colon; -35.5% (active) with HT29 colon; 52.9% in the assay with SNB-75 CNS. The growth in the assay on SNB-19 CNS is 68.2%; in the assay with U251 CNS it was 4.41% (active); with PC-3 prostate, 16.2%; in the assay with SK-MEL-5 melanoma, 15.7%; in the assay with UACC-62 melanoma, 27.3%; in the assay with LOX IMVI melanoma, -58.7% (active). The values for the growth in the assay with SK-MEL-28 melanoma and in the assay on SK-MEL-2 melanoma were 19.2% and 82.3%, respectively.
With `O=C1/C(=C\c2ccccc2)CN(C(=O)c2ccccc2)C/C1=C\c1ccccc1`, the growth is 2.41% (active) in the assay with K-562 leukemia; -37.5% (active) in the assay on MALME-3M melanoma; 7.59% (active) in the assay on MDA-MB-231 breast; -21.2% (active) in the assay on RXF 393 renal; 23.6% with SF-268 CNS; 15.7% in the assay with SF-295 CNS. The growth with SF-539 CNS was 69.4%; in the assay on UACC-257 melanoma it was 4.53% (active); in the assay on M14 melanoma it was -49.5% (active); in the assay with HCT-15 colon, -18.6% (active); in the assay with HT29 colon, -48.5% (active); in the assay with SNB-75 CNS it was 49.7%. For the same compound, the growth was 55.2% with SNB-19 CNS; -32.6% (active) in the assay on U251 CNS; 6.58% (active) in the assay with PC-3 prostate; -22.8% (active) in the assay with SK-MEL-5 melanoma; -1.94% (active) with UACC-62 melanoma; -80.3% (active) with LOX IMVI melanoma. Further, the growth is -7.74% (active) with SK-MEL-28 melanoma and 58.6% in the assay with SK-MEL-2 melanoma.
On to `Nc1c(C(=O)Nc2ccccc2)sc2nc3c(cc12)CCCC3`, for which the growth was 13.6% in the assay with K-562 leukemia; 52% in the assay on MALME-3M melanoma; 56% in the assay on MDA-MB-231 breast; -24.3% (active) in the assay on RXF 393 renal; 54.7% in the assay on SF-268 CNS; 5.09% (active) in the assay on SF-295 CNS. Moreover, the growth in the assay on SF-539 CNS is -3.86% (active); with UACC-257 melanoma, 59.2%; in the assay with M14 melanoma it was 22.7%; with HCT-15 colon it was 24.8%; in the assay with HT29 colon, 10.1%; with SNB-75 CNS, 20.6%. For the same compound, the growth is 64% in the assay with SNB-19 CNS; 21.7% in the assay with U251 CNS; 25.4% in the assay with PC-3 prostate; 31.8% in the assay with SK-MEL-5 melanoma; 47.8% in the assay on UACC-62 melanoma; 53.3% in the assay on LOX IMVI melanoma. The growth in the assay on SK-MEL-28 melanoma is 56%; in the assay on SK-MEL-2 melanoma, 51.5%.
Take `COc1cc(-c2cc(/C=C/C(=O)c3ccc4c(c3)OCO4)[nH]n2)cc(OC)c1OC`: the growth in the assay on K-562 leukemia was 22.3%; in the assay on MALME-3M melanoma it was 95.7%; in the assay with MDA-MB-231 breast it was 64.5%; with RXF 393 renal, 75.4%; in the assay on SF-268 CNS, 85.3%; with SF-295 CNS it was 19.5%. For the same compound, the growth in the assay with SF-539 CNS is 3.66% (active); in the assay with UACC-257 melanoma it was 107%; in the assay on M14 melanoma, 101%; in the assay with HCT-15 colon, 63.9%; in the assay on HT29 colon it was 43%; with SNB-75 CNS it was 69.7%. The growth in the assay with SNB-19 CNS is 66.5%; with U251 CNS, 43%; in the assay with PC-3 prostate, 59%; in the assay on SK-MEL-5 melanoma, 95.9%; in the assay on UACC-62 melanoma, 78.9%; with LOX IMVI melanoma, 42.8%. The growth in the assay on SK-MEL-28 melanoma is 94.3%; with SK-MEL-2 melanoma it was 100%.
Regarding `CC(=O)C1CCC2C3CC(F)C4=CC(=O)CCC4(C)C3C(O)CC12C` (stereo not given), the growth with K-562 leukemia is 86.1%; in the assay on MALME-3M melanoma it was 86.6%; in the assay with MDA-MB-231 breast it was 98.8%; with RXF 393 renal, 118%; in the assay on SF-268 CNS it was 106%; in the assay on SF-295 CNS, 97.8%. Moreover, the growth in the assay with SF-539 CNS was 101%; with UACC-257 melanoma, 98.6%; in the assay on M14 melanoma it was 93.6%; in the assay on HCT-15 colon it was 108%; in the assay with HT29 colon it was 101%; in the assay on SNB-75 CNS, 103%. Moreover, the growth was 109% in the assay on SNB-19 CNS; 104% with U251 CNS; 90.6% in the assay with PC-3 prostate; 102% with SK-MEL-5 melanoma; 103% in the assay on UACC-62 melanoma; 101% in the assay on LOX IMVI melanoma. The growth with SK-MEL-28 melanoma is 112%; in the assay on SK-MEL-2 melanoma it was 137%.

The record behind these values is PubChem BioAssay (NCI).
